From PubChem BioAssay (NCATS)
Where “and” joins values, the source holds several entries; their conditions need not be identical. Identical values can stand only once. Inconclusive results are not listed. Some structures have more than one record in an assay (separate samples or runs), and their calls can disagree. Calls of active or inactive are those of the source. Unless noted, the call rests on the fitted dose curve; in most records, active means well fitted curve in the direction sought with a large enough effect; inconclusive means small, poorly fitted or top-dose-only effect, or another doubt; inactive means no such curve, though single readings can be large; an effect the other way counts as inactive or inconclusive.

Experiments:
[1] = P-glycoprotein substrates identified in KB-8-5-11 adenocarcinoma cell line, qHTS therapeutic library screen (AID 1346987); further: nearly all actives have a fitted effect of over 65% in size; further: potency means the concentration at half of the fitted maximal effect
Outline: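 KB-8-5-11, a colchicine-selected P-gp-overexpressing KB-3-1 subline, was grown without colchicine for the assay. Cells were seeded at 500 cells/well, dosed in concentration-response and incubated 72 h at 37 degree C, 5% CO2. Viability was read by CellTiter-Glo luminescence.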

[2] = target: Atrial natriuretic peptide receptor 1 (Homo sapiens) (UniProt P16066); experiment: Natriuretic polypeptide receptor (hNpr1) antagonism - Pilot screen (AID 1347049; calls by dose curve;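 further: agonist-evoked cGMP luminescence read 20 min after hNppA addition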)
Outline: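 HEK293 cells expressing hNpr1 and GloSensor cGMP luciferase, 1500/well, loaded with 2% GloSensor reagent 2 h, compound 30 min at room temperature; luminescence read before and 20 min after 0.1 nM hNppA stimulation.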

[3] = target: Atrial natriuretic peptide receptor 2 (Homo sapiens) (UniProt P20594); experiment: Natriuretic polypeptide receptor (hNpr2) antagonism - Pilot subtype selectivity assay (AID 1347050; calls by dose curve)
Outline: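 HEK293 cells expressing hNpr2 and a GloSensor cGMP luciferase sensor, 1500/well, preloaded 2 h with 2% GloSensor reagent, compound 30 min, then 1 nM hNppC for 20 min. Antagonism from luminescence after versus baseline pre-read; LOPAC in 1:5 titrations.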

[4] = NS1 protein of Zika virus - qHTS assay to identify small molecule inhibitors in human HEK 293 cells (AID 1347053); further: nearly all actives have a fitted effect of over 55% in size
Outline: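 Following 20 h seeding, HEK 293 cells took compound, then 1 h later ZIKV MR766 (MOI = 0.5). Incubation ran 24 h at 37 C before TR-FRET detection of NS1; a drop in signal indicates inhibition.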

[5] = target: T1, Tyrosine-protein phosphatase non-receptor type substrate 1 (Homo sapiens) + Leukocyte surface antigen CD47 (Homo sapiens) (UniProt P78324+Q08722); experiment: CD47-SIRPalpha protein protein interaction - LANCE assay qHTS validation (AID 1347057; active means well fitted curve in the direction sought with a large enough effect in the signal ratio, with a control signal flat, not every such curve was filed as active; the % refers to the signal ratio)
Outline: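 First, His-tagged CD47 and Eu-labelled anti-His antibody met the compound for 30 min; next, site-specifically biotinylated SIRPalpha was added for 30 min; finally streptavidin-APC was added before reading the TR-FRET ratio.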

[6] = target: T1, Tyrosine-protein phosphatase non-receptor type substrate 1 (Homo sapiens) + Leukocyte surface antigen CD47 (Homo sapiens); experiment: CD47-SIRPalpha protein protein interaction - Alpha assay qHTS validation (AID 1347059);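 further: bead proximity luminescence from CD47 binding SIRPalpha after compound preincubation with SIRPalpha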
Outline: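 Biotinylated Avi-tagged SIRPalpha (25 nM) preincubated 30 min with compound, then His-tagged CD47 (12.5 nM) added 30 min; AlphaScreen with Ni-NTA acceptor and streptavidin donor beads. PBS pH 7.4, 0.05% IGEPAL, room temperature; 7-point titrations.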

[7] = target: Parathyroid hormone/parathyroid hormone-related peptide receptor (Homo sapiens) (UniProt Q03431); experiment: qHTS for PTHR1 Agonists: Optimization Screen against the NCGC LOPAC library (AID 1347079);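 further: GloSensor cAMP luminescence in HEK-293 GP2 cells expressing human PTHR1 with IBMX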
Outline: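 Agonist readout: GloSensor cAMP luminescence, read after 15 min at room temperature. HEK-293-derived GP2 line carries PTHR1; compounds tested as a titration for 1 hr at 37C in presence of IBMX. M-PTH (1-15) served as control.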

[8] = qHTS of pediatric cancer cell lines to identify multiple opportunities for drug repurposing: Primary screen for TC32 cells (AID 1347089); further: nearly all actives have a fitted effect of over 60% in size; further: potency means the concentration at half of the fitted maximal effect
Outline: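 A viability screen of TC32 cells was run over 48 h, with primary MIPE doses spanning 0.78 nM–46 µM and NPC doses 0.59 nM–46 µM. ATP luminescence (CellTiter-Glo) served as the read-out.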

[9] = qHTS of pediatric cancer cell lines to identify multiple opportunities for drug repurposing: Primary screen for DAOY cells (AID 1347090); further: nearly all actives have a fitted effect of over 55% in size
Outline: (§1)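 Viability measured as metabolically active cells via CellTiter-Glo luminescence following 48 hours of compound exposure, 11-point dilutions in confirmatory testing. 500-1,000 cells/well plated 5 hours before dosing; controls were DMSO and 2.3 µM bortezomib.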

[10] = qHTS of pediatric cancer cell lines to identify multiple opportunities for drug repurposing: Primary screen for A673 cells (AID 1347092); further: nearly all actives have a fitted effect of over 45% in size; further: potency means the concentration at half of the fitted maximal effect
Outline: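 Titration-based qHTS on A673 cells: MIPE compounds spanned 11 points (0.78 nM to 46 µM final), NPC compounds 8 points (0.59 nM to 46 µM final). Viability after 48 h was measured by ATP luminescence.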

[11] = qHTS of pediatric cancer cell lines to identify multiple opportunities for drug repurposing: Primary screen for SK-N-MC cells (AID 1347093); further: potency means the concentration at half of the fitted maximal effect
Outline: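 Metabolically active cells were quantified by ATP-dependent luminescence (CellTiter-Glo, 15 min at room temperature) following 48 h treatment. Cells had been plated at 500-1,000 per well and settled for 5 h beforehand.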

[12] = Identifying Small Molecule Inhibitors of Pancreatic Cancer Stem Cells (A278, Adherent) (AID 1259361);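 further: viability read after 48 h compound exposure; nearly all actives have a fitted effect of over 35% in size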
Outline: (§2)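 Endpoint: ATP-based luminescence, 48 h drug exposure. Bortezomib at 9.2 uM final as full-kill control; DMSO vehicle as negative control; activity normalized between vehicle and cell-free wells.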

[13] = Identifying Small Molecule Inhibitors of Pancreatic Cancer Stem Cells (Panc1, Adherent) (AID 1259362); conditions: Potency: viability; further: potency means the concentration at half of the fitted maximal effect
Outline: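 Spheroids grown 14 days in stem cell media on hydrogel-coated nonadherent plates; 2D lines seeded directly. Compounds added after 4 h attachment, 48 h at 37C, 5% CO2; CellTiter-Glo luminescence normalized to DMSO (no inhibition) and no-cell wells (full inhibition).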

[14] = P-glycoprotein substrates identified in KB-3-1 adenocarcinoma cell line, qHTS therapeutic library screen (AID 1346986); conditions: KB-3-1 parental cells viability, CellTiter-Glo, 72 h; at 44.5 µM (top of the series) unless noted; further: nearly all actives have a fitted effect of over 60% in size
Outline: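 KB-3-1 parental and colchicine-selected P-gp-overexpressing KB-8-5-11 cells (colchicine omitted during assay), 500 cells/well, dosed in dose-response for 72 h at 37 °C; CellTiter-Glo luminescence. Cytotoxic: curve class -1.1 to -2.4, max response >50%, AC50 < 10 uM.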

[15] = target: T1, Tyrosine-protein phosphatase non-receptor type substrate 1 (Homo sapiens) + Leukocyte surface antigen CD47 (Homo sapiens); experiment: CD47-SIRPalpha protein protein interaction - HTRF assay qHTS validation (AID 1347058; active means well fitted curve in the direction sought with a large enough effect in the signal ratio, not every such curve was filed as active; the % refers to the signal ratio;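 further: recombinant soluble extracellular CD47 with His tag and biotinylated SIRPalpha domains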)
Outline: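 TR-FRET read (Ch1/Ch2 ratio) of soluble extracellular CD47 and Avi-biotinylated SIRPalpha domains in PBS pH 7.4 with 0.05% IGEPAL; 7-point compound titration. Sequential 30 min room-temperature steps; non-biotinylated SIRPalpha as control inhibitor.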

[16] = qHTS of pediatric cancer cell lines to identify multiple opportunities for drug repurposing: Primary screen for SJ-GBM2 cells (AID 1347091)
Outline: as §1

[17] = Natriuretic polypeptide receptor (hNpr1) antagonism - Pilot counterscreen GloSensor control cell line (AID 1347045; calls by dose curve)
Outline: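 HEK293 cGMP GloSensor cells preloaded 2 h with 2% GloSensor reagent, then compound 30 min before baseline luminescence read. Stimulated with 50 uM sodium nitroprusside, 20 min at room temperature, then read again; counterscreen for Npr1 antagonism.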

[18] = Identifying Small Molecule Inhibitors of Pancreatic Cancer Stem Cells (A2780, Spheroid) (AID 1259357);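 further: spheroids pre-formed over 14 days in stem cell medium on hydrogel; compound exposure lasted 48 h before the ATP luminescence read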
Outline: (§3)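 Pre-formed 14-day tumor spheroids or adherent cells dosed and incubated 48 h, 37C, 5% CO2. Viability assessed by CellTiter-Glo.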

[19] = Identifying Small Molecule Inhibitors of Pancreatic Cancer Stem Cells (SN12C, Adherent) (AID 1259358);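 further: cell survival measured after 48 h of compound exposure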
Outline: as §2

[20] = Identifying Small Molecule Inhibitors of Pancreatic Cancer Stem Cells (SN12C, Spheroid) (AID 1259360)
Outline: as §3

Parathyroid hormone/parathyroid hormone-related peptide receptor (Homo sapiens), sequence (Q03431 whole entry, looked up): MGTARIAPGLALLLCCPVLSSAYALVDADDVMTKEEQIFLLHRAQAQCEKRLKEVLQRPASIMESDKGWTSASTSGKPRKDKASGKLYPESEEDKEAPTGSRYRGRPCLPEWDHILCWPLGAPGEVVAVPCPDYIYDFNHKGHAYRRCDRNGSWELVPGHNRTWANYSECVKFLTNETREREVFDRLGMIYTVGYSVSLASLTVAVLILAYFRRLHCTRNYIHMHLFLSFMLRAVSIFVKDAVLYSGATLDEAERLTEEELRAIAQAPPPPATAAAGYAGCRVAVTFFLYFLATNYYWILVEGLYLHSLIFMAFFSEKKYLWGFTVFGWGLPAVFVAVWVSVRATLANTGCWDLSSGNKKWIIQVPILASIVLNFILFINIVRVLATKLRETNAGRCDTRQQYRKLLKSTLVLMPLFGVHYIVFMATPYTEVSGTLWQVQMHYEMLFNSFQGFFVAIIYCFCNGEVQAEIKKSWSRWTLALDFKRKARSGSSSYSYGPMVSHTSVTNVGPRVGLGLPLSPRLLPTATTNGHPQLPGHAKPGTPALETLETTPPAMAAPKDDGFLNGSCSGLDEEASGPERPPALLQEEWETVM
Atrial natriuretic peptide receptor 2 (Homo sapiens), sequence (P20594 whole entry, looked up): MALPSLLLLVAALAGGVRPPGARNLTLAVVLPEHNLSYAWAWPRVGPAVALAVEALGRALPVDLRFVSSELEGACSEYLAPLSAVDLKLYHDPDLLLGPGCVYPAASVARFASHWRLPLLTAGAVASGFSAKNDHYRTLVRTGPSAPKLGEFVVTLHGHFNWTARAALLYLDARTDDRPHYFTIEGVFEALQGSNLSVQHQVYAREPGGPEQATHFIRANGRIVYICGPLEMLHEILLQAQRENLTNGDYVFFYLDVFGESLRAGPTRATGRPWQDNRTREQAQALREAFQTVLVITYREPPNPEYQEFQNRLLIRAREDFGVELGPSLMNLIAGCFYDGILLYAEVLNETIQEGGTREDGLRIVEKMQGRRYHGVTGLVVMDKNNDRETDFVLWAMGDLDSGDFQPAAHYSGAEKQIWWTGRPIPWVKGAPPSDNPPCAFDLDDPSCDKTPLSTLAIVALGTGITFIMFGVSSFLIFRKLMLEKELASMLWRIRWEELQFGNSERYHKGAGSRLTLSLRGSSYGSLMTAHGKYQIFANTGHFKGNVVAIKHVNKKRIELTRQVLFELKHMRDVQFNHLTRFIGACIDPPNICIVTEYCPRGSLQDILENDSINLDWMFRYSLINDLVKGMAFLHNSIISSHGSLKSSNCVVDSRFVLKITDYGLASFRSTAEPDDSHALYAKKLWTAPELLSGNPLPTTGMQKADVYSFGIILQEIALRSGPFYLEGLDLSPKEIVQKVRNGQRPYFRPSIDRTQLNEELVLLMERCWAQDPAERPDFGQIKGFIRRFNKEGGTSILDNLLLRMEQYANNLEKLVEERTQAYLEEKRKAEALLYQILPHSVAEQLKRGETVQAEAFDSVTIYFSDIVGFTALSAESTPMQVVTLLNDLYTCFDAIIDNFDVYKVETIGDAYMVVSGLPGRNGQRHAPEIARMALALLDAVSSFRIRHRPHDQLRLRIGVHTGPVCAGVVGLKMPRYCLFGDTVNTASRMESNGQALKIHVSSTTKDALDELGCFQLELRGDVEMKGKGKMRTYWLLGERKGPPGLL
T1 sequence (P78324 whole entry, looked up): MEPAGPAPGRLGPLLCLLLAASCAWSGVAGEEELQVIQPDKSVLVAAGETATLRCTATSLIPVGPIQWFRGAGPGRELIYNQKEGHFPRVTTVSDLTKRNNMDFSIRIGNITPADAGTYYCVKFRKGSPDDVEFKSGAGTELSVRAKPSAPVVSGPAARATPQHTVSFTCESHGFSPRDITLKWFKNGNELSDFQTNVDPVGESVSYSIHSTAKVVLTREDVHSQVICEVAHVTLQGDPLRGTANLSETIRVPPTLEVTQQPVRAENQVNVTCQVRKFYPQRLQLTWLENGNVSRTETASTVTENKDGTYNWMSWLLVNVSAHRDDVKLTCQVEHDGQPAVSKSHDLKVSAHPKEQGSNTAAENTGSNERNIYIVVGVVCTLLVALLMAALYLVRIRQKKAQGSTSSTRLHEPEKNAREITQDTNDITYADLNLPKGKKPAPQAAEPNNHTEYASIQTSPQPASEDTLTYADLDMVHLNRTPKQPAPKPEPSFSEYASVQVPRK
T1 sequence (Q08722 whole entry, looked up): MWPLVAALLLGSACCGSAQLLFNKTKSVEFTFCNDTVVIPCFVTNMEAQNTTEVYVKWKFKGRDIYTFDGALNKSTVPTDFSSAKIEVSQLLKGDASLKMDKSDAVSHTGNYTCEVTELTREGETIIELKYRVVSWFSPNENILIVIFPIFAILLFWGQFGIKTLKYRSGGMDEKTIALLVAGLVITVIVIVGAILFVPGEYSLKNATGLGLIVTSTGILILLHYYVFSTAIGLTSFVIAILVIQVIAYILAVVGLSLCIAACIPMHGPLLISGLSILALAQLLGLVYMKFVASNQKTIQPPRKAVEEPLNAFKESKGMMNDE
Atrial natriuretic peptide receptor 1 (Homo sapiens), sequence (P16066 whole entry, looked up): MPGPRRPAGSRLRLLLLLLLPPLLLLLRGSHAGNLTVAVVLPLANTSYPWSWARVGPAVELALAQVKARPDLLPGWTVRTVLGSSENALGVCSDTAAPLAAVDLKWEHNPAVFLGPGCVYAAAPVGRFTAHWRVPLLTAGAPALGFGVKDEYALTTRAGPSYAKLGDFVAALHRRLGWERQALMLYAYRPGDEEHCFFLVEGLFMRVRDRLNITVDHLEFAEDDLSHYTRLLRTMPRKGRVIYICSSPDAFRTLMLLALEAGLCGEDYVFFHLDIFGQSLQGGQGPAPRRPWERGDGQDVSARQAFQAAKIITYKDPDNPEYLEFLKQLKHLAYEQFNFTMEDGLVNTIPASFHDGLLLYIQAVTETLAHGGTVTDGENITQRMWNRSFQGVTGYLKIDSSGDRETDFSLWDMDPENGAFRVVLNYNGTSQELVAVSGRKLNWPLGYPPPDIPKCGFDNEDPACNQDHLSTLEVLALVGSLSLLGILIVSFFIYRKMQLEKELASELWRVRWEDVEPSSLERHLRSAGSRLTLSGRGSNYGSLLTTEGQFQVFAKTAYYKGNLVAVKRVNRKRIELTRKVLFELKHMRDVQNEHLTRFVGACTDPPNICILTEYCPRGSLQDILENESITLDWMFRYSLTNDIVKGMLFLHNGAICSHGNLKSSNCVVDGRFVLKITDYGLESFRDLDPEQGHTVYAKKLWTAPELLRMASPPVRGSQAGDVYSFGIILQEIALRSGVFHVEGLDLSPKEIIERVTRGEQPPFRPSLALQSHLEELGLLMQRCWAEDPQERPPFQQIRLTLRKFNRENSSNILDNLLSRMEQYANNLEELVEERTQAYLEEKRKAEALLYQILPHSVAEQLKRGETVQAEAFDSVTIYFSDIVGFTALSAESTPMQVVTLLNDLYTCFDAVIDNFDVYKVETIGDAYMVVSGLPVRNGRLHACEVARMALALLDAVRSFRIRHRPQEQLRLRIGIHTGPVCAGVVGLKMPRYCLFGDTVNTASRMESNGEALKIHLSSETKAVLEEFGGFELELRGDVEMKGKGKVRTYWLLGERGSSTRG

Nc1cc(=O)[nH]c(N)n1
inactive: Potency [1] | outcome [2] | Potency [3] | Potency [4] | outcome [5] | outcome [6] | Potency [7] | Potency [8] | Potency [9] | Potency [10] | Potency [11]

O=C1Nc2ccc(Cl)cc2[C@@](C#CC2CC2)(C(F)(F)F)O1
active: IC50 (viability decrease) [12] 48.1 µM | Potency [13] 48.1 µM
inactive: Potency [4] | Potency [8]

CN1CCC[C@@H]1Cc1c[nH]c2ccc(CCS(=O)(=O)c3ccccc3)cc12
inactive: outcome [14] | Potency [4] | outcome [5] | outcome [15] | outcome [6] | Potency [8] | Potency [16] | Potency [10] | Potency [11]

C[C@H]1O[C@@H](n2cc(F)c(=O)[nH]c2=O)[C@H](O)[C@@H]1O
inactive: Potency [1] | Potency [4] | outcome [5] | outcome [15] | outcome [6] | Potency [8] | Potency [9] | Potency [10]

CSc1ccc2c(c1)C(N1CCN(C)CC1)Cc1ccccc1S2 (configuration not stated)
inactive: Potency [1] | outcome [2] | outcome [5] | outcome [15] | Potency [7]

C[C@@H]1CN(c2c(F)c(F)c3c(=O)c(C(=O)O)cn(C4CC4)c3c2F)C[C@H](C)N1
inactive: outcome [14] inactive [at 9.29 µM] | Potency [1] | Potency [4] | Potency [8] | Potency [9] | Potency [10] | Potency [11]

CN1CCN(C2Cc3ccccc3Sc3ccc(Cl)cc32)CC1 (configuration not stated)
active: Potency [11] 21.1 µM
inactive: Potency [1] | outcome [17] | outcome [5] | outcome [6] | Potency [7]

Nc1ncnc2c1ncn2[C@@H]1O[C@H](CO)[C@@H](O)[C@H]1O
inactive: Potency [1] | outcome [17] | outcome [2] | Potency [3] | Potency [4] | outcome [5] | outcome [15] | outcome [6] | Potency [7] | Potency [9] | Potency [16]

Cc1cc(C(C#N)c2ccc(Cl)cc2)c(Cl)cc1NC(=O)c1cc(I)cc(I)c1O (configuration not stated)
inactive: outcome [14] | Potency [4]
16.4 µM (active) and inactive: Potency [1]

CC1=C(CC(=O)O)c2cc(F)ccc2/C1=C\c1ccc(S(C)(=O)=O)cc1
inactive: Potency [1] | outcome [17] | outcome [2] | Potency [3] | Potency [4] | outcome [5] | outcome [6] | Potency [7] | Potency [9] | Potency [10] | Potency [11]

CC(=O)O[C@@]12CO[C@@H]1C[C@H](O)[C@@]1(C)C(=O)[C@H](O)C3=C(C)[C@@H](OC(=O)[C@H](O)[C@@H](NC(=O)OC(C)(C)C)c4ccccc4)C[C@@](O)([C@@H](OC(=O)c4ccccc4)[C@H]21)C3(C)C
inactive: outcome [18] | outcome [19] | outcome [20] | IC50 (viability decrease) [12] | Potency [4]
active: Potency [1] 6.51 µM and 4.11 µM | Potency [8] 0.0026 µM | Potency [10] 0.001 µM | Potency [11] 0.001 µM

C#CCN(C)Cc1ccccc1
inactive: Potency [1] | outcome [17] | outcome [2] | Potency [3] | Potency [4] | outcome [5] | outcome [15] | outcome [6] | Potency [7] | Potency [9] | Potency [16] | Potency [10] | Potency [11]
